Test [1] can be described thus: qHTS RealTime-Glo MT Cell Viability Assay in HEK293 cells - 0 hour (AID 1224880). Note: top concentration of the series differs between compounds; nearly all actives have a fitted effect of over 45% in size. The method, boiled down:
(§1)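 600 cells/well were plated with the nonlytic NanoLuc/prosubstrate reagent, pre-incubated 5 h, then given 23 nL of compound in DMSO. Incubation at 37 C for 40 h, with luminescence from viable-cell-reduced substrate read repeatedly from 0 h.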

The nature of test [2]: A CellTox Green Cytotoxicity Assay to monitor cytotoxicity in HEK293 cells - 32 hour (AID 1224881). Note: nearly all actives have a fitted effect of over 40% in size. The essentials: (§2)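 HEK293 cells, 600/well, were preincubated 5 hours and then exposed to compounds at 37 C for up to 40 hours. A cell-impermeant cyanine dye staining dead-cell DNA was read by fluorescence at 0, 8, 16, 24, 32 and 40 h time points.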
The nature of test [3]: A CellTox Green Cytotoxicity Assay to monitor cytotoxicity in HepG2 cells - 0 hour (AID 1224882). Note: nearly all actives have a fitted effect of over 35% in size. The essentials: (§3)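 HepG2 cells, 600/well, preincubated 5 h with CellTox Green dye, then exposed to Tox21 compounds in DMSO at 37 C for up to 40 h. Dead-cell DNA fluorescence read at the indicated time point.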
The nature of test [4]: A CellTox Green Cytotoxicity Assay to monitor cytotoxicity in HepG2 cells - 32 hour (AID 1224883). Note: nearly all actives have a fitted effect of over 50% in size. The essentials:
as §3

Test [5] can be described thus: A CellTox Green Cytotoxicity Assay to monitor cytotoxicity in HEK293 cells - 8 hour (AID 1224884). Note: nearly all actives have a fitted effect of over 35% in size. The method, boiled down:
as §2

A short description of test [6]: qHTS RealTime-Glo MT Cell Viability Assay in HepG2 cells - 16 hour (AID 1224885). Note: nearly all actives have a fitted effect of over 50% in size. The method, boiled down: (§4)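 Compound treatment began 5 h after plating HepG2 cells (600/well) with NanoLuc luciferase and prosubstrate. Plates stayed at 37 C for 40 h; luminescence was captured at six time points, 0 h through 40 h.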
Test [7] is described as follows: A CellTox Green Cytotoxicity Assay to monitor cytotoxicity in HEK293 cells - 16 hour (AID 1224888). Note: nearly all actives have a fitted effect of over 35% in size. The method, boiled down:
as §2

Test [8] is described as follows: qHTS RealTime-Glo MT Cell Viability Assay in HepG2 cells - 0 hour (AID 1224889). Note: nearly all actives have a fitted effect of over 50% in size. The method, boiled down: as §4
Test [9] is described as follows: qHTS RealTime-Glo MT Cell Viability Assay in HEK293 cells - 24 hour (AID 1224886). For activity change, negative = cytotoxicity: top concentration of the series differs between compounds. Note: nearly all actives have a fitted effect of over 50% in size. Note: potency is the fitted concentration of half-maximal effect. The method, boiled down:
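Quantitative high-throughput screen of the Tox21 10K library in HEK293: cells and RealTime-Glo reagents plated together, compound added at 5 h, luminescence monitored through 40 h at 37 C.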

Test [10] can be described thus: qHTS RealTime-Glo MT Cell Viability Assay in HEK293 cells - 8 hour (AID 1224887). For activity change, negative = cytotoxicity: top concentration of the series differs between compounds. Note: nearly all actives have a fitted effect of over 50% in size. Note: potency is the fitted concentration of half-maximal effect. The essentials:
as §1

A number with no mark means an inactive call. Inconclusive results are not listed. Activity calls are given as the source filed them. Calls come from the whole dose curve; as a rule, active = well fitted curve in the direction sought with a large enough effect in the repeat runs; inconclusive = weak or mixed curves; inactive = no such curve, though single readings can be large; an effect the other way counts as inactive or inconclusive.
% is set by controls: 0 for no effect and ±100 for the full control effect.

Consider `N#C/C(=C1\SCC(c2ccccc2Cl)S1)n1ccnc1` (centres undefined), for which the Potency result in test [1], in test [2], in test [3], in [4], in test [5] and in test [6] was “inactive” throughout. The Potency entry in test [7] and in [8] was “inactive” throughout.
Take `COc1ccccc1N=Nc1c(S(=O)(=O)O)cc2cc(S(=O)(=O)O)cc(NC(C)=O)c2c1O`: the Potency entry in test [1], in test [2], in test [3], in test [4], in [6] and in [9] was “inactive” throughout. Further, the Potency result in test [10], in test [7] and in test [8] was “inactive” each time.
Turning to `CC(COc1ccc(C(C)(C)C)cc1)OS(=O)OCCCl` (centres undefined), the Potency result in test [1], in test [2], in test [3], in [4], in test [5] and in test [6] was “inactive” each time. Moreover, the Potency result in [10], in test [7] and in test [8] was “inactive” each time.
With `O=C(Nc1ccccc1)Nc1ccccc1`, the Potency entry in [1], in [2], in [3], in test [4], in test [5] and in [6] was “inactive” throughout. In addition, the Potency result in [7] and in test [8] was “inactive” in each case.
`NC(=O)N(O)[C@@H]1COc2cc(OCc3ccccc3)ccc21`: the Potency entry in test [1], in test [2], in [3], in [5], in [6] and in [9] was “inactive” throughout. In addition, the Potency entry in test [10] and in test [7] was “inactive” each time.
For `OCC1CC=CCC1` (centres undefined), the Potency result in test [1], in [2], in test [3], in test [5], in [6] and in [9] was “inactive” in each case. Besides, the Potency result in test [10], in test [7] and in test [8] was “inactive” each time.
As to `CCCOC(=O)c1ccc(N)cc1`, the Potency entry in [1], in [2], in [3], in [5], in [6] and in test [9] was “inactive” throughout. In addition, the Potency entry in test [10] and in [7] was “inactive” each time.
Take `Cc1ccc(S(=O)(=O)NC2CCCCC2)cc1`: the Potency result in test [1], in [2], in test [3], in [4], in test [5] and in [6] was “inactive” throughout. The Potency entry in [10], in test [7] and in test [8] was “inactive” each time.
Turning to `NCC1CCCC(CN)C1` (centres undefined), the Potency result in [1], in [2], in test [3], in test [5], in [6] and in [9] was “inactive” throughout. For the same molecule, the Potency result in test [10] and in test [7] was “inactive” in each case.
With `CN1CCN(c2c(F)cc3c(=O)c(C(=O)O)cn4c3c2OCN4C)CC1`, the activity change, negative = cytotoxicity in test [1] is -2.72% [at 15.8 µM]; in test [9] it was 0.438% [at 15.8 µM]; in test [10] it was 1.15% [at 15.8 µM]; in test [8] it was 2.43% [at 15.8 µM]. Also, the cytotoxicity increase was -5.3% [at 15.8 µM] in [2] and -22% [at 15.8 µM] in test [5]. In test [3], the cytotoxicity is -9.31% [at 15.8 µM]. The activity change, negative = cytotoxic in test [6] was 4.97% [at 15.8 µM]. Also, the activity change in test [7] is -3.76% [at 15.8 µM, stronger effect = higher value].
For the molecule `CCc1nn(CCCN2CCN(c3cccc(Cl)c3)CC2)c(=O)n1CCOc1ccccc1`, the Potency result in test [1], in [2], in test [3], in test [4], in test [5] and in [7] was “inactive” in each case. The Potency was 8.49 µM (active) in [9] and 10.7 µM (active) in test [10].
Turning to `C=CCOC(=O)/C=C\C(=O)OCC=C`, the Potency result in test [1], in [2], in [3], in [4], in test [5] and in test [6] was “inactive” in each case. The Potency entry in test [10], in [7] and in [8] was “inactive” in each case.
Turning to `CCCC1C(CC)=CC(CC)=CN1c1ccccc1` (centres undefined), the Potency result in test [1], in test [2], in [3], in [4], in test [5] and in test [6] was “inactive” throughout. Moreover, the Potency result in test [7] and in test [8] was “inactive” each time. Moreover, the Potency in test [9] is 13.8 µM (active).
Take `CCOC(=O)C(C)Oc1ccc(Oc2nc3ccc(Cl)cc3o2)cc1` (centres undefined): the Potency result in [1], in test [2], in test [3], in test [4], in [5] and in test [7] was “inactive” throughout. In [8], the Potency result was “inactive”. Besides, the Potency in test [9] was 24.5 µM (active); in [10] it was 21.9 µM (active).
In the case of `CO[Si](C)(OC)OC`, the Potency entry in [1], in test [2], in test [3], in test [5], in test [6] and in test [9] was “inactive” each time. For the same molecule, the Potency entry in [10], in test [7] and in [8] was “inactive” each time.
For the molecule `CCCCN(CCCC)C(=S)SSC(=S)N(CCCC)CCCC`, the Potency result in test [1], in test [2], in test [3], in test [5], in [6] and in test [7] was “inactive” each time. Also, in test [8], the Potency entry was “inactive”. Further, the Potency was 48.5 µM (active) in [9] and 34.3 µM (active) in test [10].
Take `C/C(=N/NC(=O)c1ccncc1)C(=O)O`: the Potency entry in test [1], in test [2], in [4], in test [5], in test [6] and in [9] was “inactive” in each case. Besides, the Potency result in test [10], in [7] and in test [8] was “inactive” throughout.
Regarding `COC(=O)[C@@H]1CC2=CC(=O)CC[C@]2(C)[C@@]23O[C@@H]2C[C@@]2(C)[C@@H](CC[C@@]24CCC(=O)O4)[C@H]13`, the Potency entry in test [1], in test [2], in test [3], in test [5], in test [6] and in test [9] was “inactive” in each case. Besides, the Potency result in test [10], in test [7] and in test [8] was “inactive” throughout.
For `O=C(NCCCN1CCOCC1)c1ccc(Cl)cc1`, the Potency entry in test [1], in test [2], in test [3], in test [5], in test [6] and in [9] was “inactive” in each case. Moreover, the Potency result in test [10], in test [7] and in test [8] was “inactive” throughout.
Regarding `CC1CC(=O)NN=C1c1ccc(NCC(C)(C)NCC(O)COc2cc(Cl)ccc2C#N)cc1` (centres undefined), the Potency result in test [1], in test [2], in test [3], in test [5], in test [6] and in test [10] was “inactive” in each case. For the same molecule, the Potency entry in [7] and in test [8] was “inactive” throughout.
Regarding `C(=C\c1ccccc1)/CN1CCN(C(c2ccccc2)c2ccccc2)CC1`, the Potency entry in test [1], in test [2], in [3], in [5], in test [6] and in test [10] was “inactive” each time. Also, the Potency result in [7] and in [8] was “inactive” throughout.
As for `COCC(O)CO` (centres undefined), the Potency result in test [1], in test [2], in test [3], in test [5], in [6] and in test [9] was “inactive” each time. Also, the Potency result in test [10], in test [7] and in test [8] was “inactive” each time.
`CN1C(=O)CC(C)(c2ccccc2)C1=O` (centres undefined): the Potency entry in test [1], in [2], in test [3], in [5], in test [6] and in test [9] was “inactive” in each case. In addition, the Potency result in test [10], in test [7] and in test [8] was “inactive” in each case.

These data come from PubChem BioAssay (Tox21).
